PubChem BioAssay (NCI)
The panel holds about 79,000 compounds, 15% with a hit somewhere; the sample as a whole holds those more often. Activity calls are given as the source filed them. Cut-off read from the data, not from the text of the source: active = growth inhibition above about 70%; inactive = the rest.

Key:
[1] = NCI Yeast Anticancer Drug Screen. Data for the rad50 strain (AID 155);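 note: 0% = growth of vehicle-only cultures of the same strain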; settings: S. cerevisiae rad50 strain growth inhibition, hits give high values
Procedure, shortened: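 Readout: growth inhibition relative to vehicle-treated cultures. Compound exposure was carried out in a genetically defined yeast strain deficient in DNA damage repair.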

[2] = NCI Yeast Anticancer Drug Screen. Data for the mec2-1 strain (AID 157); settings: S. cerevisiae mec2-1 strain, hits give high values
Procedure, shortened: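 Strain: mec2-1 (DNA repair/cell cycle alteration). Compound exposure, then growth measured; inhibition expressed relative to vehicle.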

[3] = NCI Yeast Anticancer Drug Screen. Data for the sgs1 mgt1 strain (AID 161);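 note: 0% = growth of cultures given vehicle only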; settings: S. cerevisiae sgs1 mgt1 strain, hits give high values
Procedure, shortened: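 Inhibition of yeast growth, normalised to vehicle-treated controls, is reported for a strain bearing genetic alterations in DNA damage repair.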

[4] = NCI Yeast Anticancer Drug Screen. Data for the cln2 rad14 strain (AID 165);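 note: 0% = growth equal to vehicle treated cultures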; settings: S. cerevisiae cln2 rad14 strain, hits give high values
Procedure, shortened: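 Compounds are applied to the cln2 rad14 yeast strain, and growth is then compared with that of vehicle-treated cultures to give inhibition.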

[5] = NCI Yeast Anticancer Drug Screen. Data for the bub3 strain (AID 167); settings: S. cerevisiae bub3 mutant strain, hits give high values
Procedure, shortened: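 Readout: yeast growth inhibition, expressed relative to vehicle-only wells. The test organism is a mutant strain from a panel with lesions in DNA repair or checkpoint genes.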

[6] = NCI Yeast Anticancer Drug Screen. Data for the mlh1 rad18 strain (AID 175); settings: S. cerevisiae mlh1 rad18 strain growth inhibition, hits give high values
Procedure, shortened: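 Read-out is yeast growth inhibition, calculated against vehicle-only controls. The compound was applied to a strain engineered with DNA damage repair alterations.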

[7] = at 5.0 µM (retest, dose inferred, filed as 0.5)
[8] = at 50.0 µM (retest, dose inferred, filed as 5.0)

Measured: growth inhibition

S=C(S)NCCN1CCNCC1
active: [4]; at 50.0 µM 73.8%
inactive: [1]; [7] 9% | [1]; [8] -14% | [1]; at 50.0 µM 36.8% | [2]; [7] -20% | [2]; [8] -10% | [2]; at 50.0 µM -38.1% | [3]; [7] 0% | [3]; [8] -16% | [3]; at 50.0 µM -27.9% | [4]; [7] -3% | [4]; [8] 1% | [5]; [7] -6% | [5]; [8] -11% | [5]; at 50.0 µM -40.6% | [6]; [7] -4% | [6]; [8] -1% | [6]; at 50.0 µM -10.3%

[N-]=[N+]=CC(=O)C1(c2ccccc2)OC1c1ccccc1 (configuration not stated)
active: [6]; at 50.0 µM 82.8%
inactive: [1]; [7] -20% | [1]; [8] 1% | [1]; at 50.0 µM 23.6% | [2]; [7] 7% | [2]; [8] 10% | [2]; at 50.0 µM 2.55% | [3]; [7] -16% | [3]; [8] -4% | [3]; at 50.0 µM 55.5% | [4]; [7] -21% | [4]; [8] -18% | [4]; at 50.0 µM 32.5% | [5]; [7] -43% | [5]; [8] -6% | [5]; at 50.0 µM -7.55% | [6]; [7] -32% | [6]; [8] -33%

COc1ccc(C(c2ccc(OC)c(OC)c2)C(Cl)(Cl)Cl)cc1OC
inactive: [1]; [7] 3% | [2]; [7] 8% | [3]; [7] 6% | [4]; [7] 8% | [5]; [7] 3% | [6]; [7] 6%
active: [1]; [8] 94% | [1]; at 50.0 µM 89.5% | [2]; [8] 96% | [2]; at 50.0 µM 93.4% | [3]; [8] 95% | [3]; at 50.0 µM 94% | [4]; [8] 94% | [4]; at 50.0 µM 86% | [5]; [8] 97% | [5]; at 50.0 µM 88.5% | [6]; [8] 94% | [6]; at 50.0 µM 92.4%

CC(=O)O[C@@H]1CC(C)C2CC2C2=C(C(O)OC2O)[C@@H]1C(C)CCC=C(C)C (some centres not stated)
inactive: [1]; [7] 19% | [3]; [7] 25%
active: [1]; [8] 98% | [1]; at 50.0 µM 91.9% | [2]; [7] 92% | [2]; [8] 99% | [2]; at 50.0 µM 93.7% | [3]; [8] 98% | [3]; at 50.0 µM 93% | [4]; [7] 86% | [4]; [8] 98% | [4]; at 50.0 µM 90% | [5]; [7] 99% | [5]; [8] 98% | [5]; at 50.0 µM 92.4% | [6]; [7] 78% | [6]; [8] 98% | [6]; at 50.0 µM 91.5%

c1ccc(-n2ncc3ccc4cccn4c32)cc1
active: [5]; at 50.0 µM 91.3%
inactive: [1]; [7] -4% | [1]; [8] -2% | [1]; at 50.0 µM 63.9% | [2]; [7] 3% | [2]; [8] 9% | [2]; at 50.0 µM 38.1% | [3]; [7] -15% | [3]; [8] 40% | [3]; at 50.0 µM 55% | [4]; [7] -13% | [4]; [8] 25% | [4]; at 50.0 µM 13.1% | [5]; [7] 17% | [5]; [8] 16% | [6]; [7] 12% | [6]; [8] 40% | [6]; at 50.0 µM 47.7%

O=C1OC(c2cccc(Cl)c2)=N/C1=C\C=C/c1ccccc1
inactive: [1]; [7] -3% | [1]; [8] -10% | [1]; at 50.0 µM 14.1% | [2]; [7] -27% | [2]; [8] -15% | [2]; at 50.0 µM -7.9% | [3]; [7] -8% | [3]; [8] 1% | [3]; at 50.0 µM 17.6% | [4]; [7] 19% | [4]; [8] 21% | [4]; at 50.0 µM 11.8% | [5]; [7] -1% | [5]; [8] -10% | [5]; at 50.0 µM 11.9% | [6]; [7] -16% | [6]; [8] -39% | [6]; at 50.0 µM 3.9%

CC1(C)COC(C)(C(=O)O)OC1
inactive: [1]; [7] 2% | [1]; [8] -5% | [1]; at 50.0 µM 51.6% | [2]; [7] -2% | [2]; [8] -1% | [2]; at 50.0 µM -3.35% | [3]; [7] 4% | [3]; [8] 2% | [3]; at 50.0 µM -5.8% | [4]; [7] 0% | [4]; [8] -6% | [4]; at 50.0 µM -50.7% | [5]; [7] -4% | [5]; [8] 0% | [5]; at 50.0 µM -1.8% | [6]; [7] 6% | [6]; [8] -1% | [6]; at 50.0 µM -8%

Clc1ccc2c(Cl)c3c(nc2c1)CCCC3
active: [1]; [8] 98% | [1]; at 50.0 µM 99% | [2]; [8] 99% | [2]; at 50.0 µM 99.5% | [3]; [8] 99% | [4]; [8] 99% | [4]; at 50.0 µM 99.3% | [5]; [8] 98% | [5]; at 50.0 µM 99.5% | [6]; [8] 94% | [6]; at 50.0 µM 99.2%
inactive: [1]; [7] -1% | [2]; [7] 2% | [3]; [7] 2% | [3]; at 50.0 µM 48.1% | [4]; [7] 0% | [5]; [7] 3% | [6]; [7] -5%

O=C(CCCl)Nc1cc2ccccc2oc1=O
inactive: [1]; [7] -19% | [1]; [8] -19% | [1]; at 50.0 µM -8.5% | [2]; [7] -2% | [2]; [8] -17% | [2]; at 50.0 µM 15.9% | [3]; [7] -10% | [3]; [8] 23% | [3]; at 50.0 µM 6.65% | [4]; [7] 1% | [4]; [8] 13% | [4]; at 50.0 µM 0.55% | [5]; [7] -4% | [5]; [8] -10% | [5]; at 50.0 µM -1.1% | [6]; [7] -16% | [6]; [8] 19% | [6]; at 50.0 µM -2.15%
